Results published in publication PMC5540273 (PLoS ONE, 2017).

Assays:
Conditions in all cases: concentration: 1 μM, replicates: in singlicate; n = 1
PCTK2 = system: T1, PCTK2
T1 construct: gene CDK17

PCTK3 = system: T2, PCTK3
T2 construct: gene CDK18

PDGFRA = system: PDGFRA
PDGFRB = system: PDGFRB
PDPK1 = system: PDPK1
PFTAIRE2 = system: PFTAIRE2
PFTK1 = system: T3, PFTK1
T3 construct: gene CDK14

PHKG1 = system: PHKG1
PHKG2 = system: PHKG2
PIK3C2B = system: PIK3C2B
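Further: KINOMEscan kinase panel screen.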

O=C(Nc1ccccc1F)NC1CCN(c2ccnc(Nc3ccc(F)cc3)n2)CC1 [GSK1379800]
%Inh (PCTK2): 0%
%Inh (PCTK3): 0%
%Inh (PDGFRA): 0%
%Inh (PDGFRB): 11%
%Inh (PDPK1): 0%
%Inh (PFTAIRE2): 5%
%Inh (PFTK1): 15%
%Inh (PHKG1): 0%
%Inh (PHKG2): 0%
%Inh (PIK3C2B): 0%

CCCCc1nn2ncccc2c1-c1ccnc(Nc2ccc(N3CCN(C)CC3)cc2)n1 [GW684941]
%Inh (PCTK2): 37%
%Inh (PCTK3): 16%
%Inh (PDGFRA): 98.8%
%Inh (PDGFRB): 100%
%Inh (PDPK1): 0%
%Inh (PFTAIRE2): 0%
%Inh (PFTK1): 0%
%Inh (PHKG1): 20%
%Inh (PHKG2): 4%
%Inh (PIK3C2B): 66%

CCc1ccc(-c2ccc3c(c2)-c2c(cnn2C)S(=O)(=O)N3C)cc1
%Inh (PCTK2): 10%
%Inh (PCTK3): 0%
%Inh (PDGFRA): 0%
%Inh (PDGFRB): 6%
%Inh (PDPK1): 4%
%Inh (PFTAIRE2): 0%
%Inh (PFTK1): 0%
%Inh (PHKG1): 5%
%Inh (PHKG2): 0%
%Inh (PIK3C2B): 8%

CN1CCN(CCCNc2nccc(-c3c(-c4ccc(F)cc4)nn4cc(C(F)(F)F)ccc34)n2)CC1 [GW621581]
%Inh (PCTK2): 0%
%Inh (PCTK3): 12%
%Inh (PDGFRA): 0%
%Inh (PDGFRB): 10%
%Inh (PDPK1): 3%
%Inh (PFTAIRE2): 13%
%Inh (PFTK1): 0%
%Inh (PHKG1): 0%
%Inh (PHKG2): 0%
%Inh (PIK3C2B): 0%

Cl.NC(=O)c1cccc(Nc2nccc(Nc3ccc(Oc4c(Cl)cccc4Cl)c(Cl)c3)n2)c1 [GW659009]
%Inh (PCTK2): 0%
%Inh (PCTK3): 0%
%Inh (PDGFRA): 0%
%Inh (PDGFRB): 36%
%Inh (PDPK1): 0%
%Inh (PFTAIRE2): 15%
%Inh (PFTK1): 0%
%Inh (PHKG1): 0%
%Inh (PHKG2): 0%
%Inh (PIK3C2B): 0%

Cl.Cl.NCC(NCc1ccc(-c2ccnc3[nH]ccc23)s1)c1ccccc1 (centres unmarked) [GSK1321565]
%Inh (PCTK2): 0%
%Inh (PCTK3): 0%
%Inh (PDGFRA): 5%
%Inh (PDGFRB): 44%
%Inh (PDPK1): 0%
%Inh (PFTAIRE2): 4%
%Inh (PFTK1): 1%
%Inh (PHKG1): 19%
%Inh (PHKG2): 13%
%Inh (PIK3C2B): 0%

Cl.Cl.NCC(C(=O)Nc1cc(Br)c(-c2ccnc3[nH]ccc23)s1)c1ccccc1 (centres unmarked) [GSK1269851]
%Inh (PCTK2): 6%
%Inh (PCTK3): 0%
%Inh (PDGFRA): 0%
%Inh (PDGFRB): 38%
%Inh (PDPK1): 0%
%Inh (PFTAIRE2): 24%
%Inh (PFTK1): 28%
%Inh (PHKG1): 49%
%Inh (PHKG2): 0%
%Inh (PIK3C2B): 0%

c1ccc(-c2cnc3nccnn23)cc1 [AH20685]
%Inh (PCTK2): 0%
%Inh (PCTK3): 15%
%Inh (PDGFRA): 0%
%Inh (PDGFRB): 23%
%Inh (PDPK1): 0%
%Inh (PFTAIRE2): 0%
%Inh (PFTK1): 0%
%Inh (PHKG1): 40%
%Inh (PHKG2): 0%
%Inh (PIK3C2B): 0%

Cl.c1ccc(-c2ccc3c(Nc4ccc5[nH]ccc5c4)ccnc3c2)nc1 [GW440138]
%Inh (PCTK2): 6%
%Inh (PCTK3): 28%
%Inh (PDGFRA): 99.2%
%Inh (PDGFRB): 99.9%
%Inh (PDPK1): 0%
%Inh (PFTAIRE2): 0%
%Inh (PFTK1): 14%
%Inh (PHKG1): 0%
%Inh (PHKG2): 0%
%Inh (PIK3C2B): 0%

Cc1occc1-c1ncc(OC[C@@H](N)Cc2c[nH]c3ccccc23)cc1-c1ccc2[nH]nc(C)c2c1.O=C(O)C(F)(F)F [GSK682037]
%Inh (PCTK2): 0%
%Inh (PCTK3): 0%
%Inh (PDGFRA): 0%
%Inh (PDGFRB): 81%
%Inh (PDPK1): 0%
%Inh (PFTAIRE2): 16%
%Inh (PFTK1): 14%
%Inh (PHKG1): 0%
%Inh (PHKG2): 0%
%Inh (PIK3C2B): 0%

Cc1ccc(S(=O)(=O)Nc2ccc(Nc3nccc(Nc4cccc5[nH]ncc45)n3)cc2)cc1 [GSK581271]
%Inh (PCTK2): 0%
%Inh (PCTK3): 12%
%Inh (PDGFRA): 0%
%Inh (PDGFRB): 73%
%Inh (PDPK1): 0%
%Inh (PFTAIRE2): 12%
%Inh (PFTK1): 10%
%Inh (PHKG1): 0%
%Inh (PHKG2): 0%
%Inh (PIK3C2B): 0%
